AmpC nodet inh = AmpC beta-lactamase inhibition, detergent-free assay; AmpC nitrocefin hydrolysis, absorbance 480 nm, no detergent; Potency, µM (top dose mostly 28.7 µM), without a hit: top-dose activity change, negative = inhibition; hit rate 1.8% among 71,000; note: % of control where 0% means no effect
Target sequence (P00811 whole entry, looked up): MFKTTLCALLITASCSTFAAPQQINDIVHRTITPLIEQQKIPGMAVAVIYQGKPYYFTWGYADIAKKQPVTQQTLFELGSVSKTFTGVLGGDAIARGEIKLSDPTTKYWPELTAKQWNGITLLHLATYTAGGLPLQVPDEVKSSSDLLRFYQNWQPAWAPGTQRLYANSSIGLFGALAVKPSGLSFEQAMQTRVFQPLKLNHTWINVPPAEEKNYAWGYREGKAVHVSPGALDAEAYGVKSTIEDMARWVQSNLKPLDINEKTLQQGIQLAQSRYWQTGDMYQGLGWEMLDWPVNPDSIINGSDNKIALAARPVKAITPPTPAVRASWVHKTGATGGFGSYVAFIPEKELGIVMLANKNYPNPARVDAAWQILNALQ
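AmpC in 20 mM phosphate buffer pH 7.0 was preincubated 15 min at room temperature with compounds. Nitrocefin (800 uM stock) was then added and hydrolysis followed at 480 nm every 20 s for 4 min.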
LT uptake inh = inhibitors of anthrax lethal toxin internalization; hit rate 0.67% among 70,000; Cells, anthrax lethal toxin internalization, FRET ratio (460/530); Potency, µM (top dose mostly 40 µM), for the others: at the highest dose activity change, negative = inhibition, hits mostly inhibitors; note: % is set by controls: 0 for no effect and ±100 for the full control effect; nearly all actives have a fitted effect of over 50% in size
Prx2 Sm inh = Schistosoma mansoni Prx2 inhibition | S. mansoni Prx2 activity coupled to TGR/GSH (TGR is thioredoxin glutathione reductase), NADPH fluorescence loss, qHTS | Potency, µM | hit rate 0.07% among 65,000
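Purified S. mansoni TGR and Prx2 in pH 7.4 phosphate buffer with EDTA and Tween-20 were preincubated with compounds for 15 min. Further NADPH/GSH was added, then a 2.5 mM H2O2 aliquot initiated turnover, followed kinetically by NADPH fluorescence.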
AmpC inh det = inhibitors of E. coli AmpC beta-lactamase with detergent. AID 584. purified AmpC, nitrocefin hydrolysis with detergent. Potency, µM (titrated, usually from 28.7 µM), without a hit: at the top dose activity change, negative = inhibition. hit rate 0.09% among 71,000; active = well fitted curve in the direction sought with a large enough effect; inconclusive = small, poorly fitted or top-dose-only effect; note: % is set by controls: 0 for no effect and ±100 for the full control effect
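E. coli AmpC (5.3 nM) in 20 mM phosphate pH 7.0 with 0.01% Triton X-100, preincubated 15 min RT with compound; nitrocefin (2 uL of 800 uM stock) hydrolysis followed by 480 nm absorbance every 20 s over 4 min.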
Active calls of the source: *; i = inactive; u = inconclusive; x = no result shown; [ ] = dose if it differs, or a comment. Shown are actives, neighbours in structure and some others; about 2.4% of the full set was active somewhere. Unless noted, calls come from the whole dose curve. Potency is the fitted concentration of half-maximal effect.

SMILES	AmpC nodet inh	LT uptake inh	Prx2 Sm inh	AmpC inh det
COc1ccc2ccccc2c1C1CC(=O)N2CN(Cc3ccco3)CSC2=C1C#N (configuration not stated)	3.98µM*[single pt active]	u	>57	0.5%
COc1ccccc1N1CCN(C(=O)CCCC2=NS(=O)(=O)c3ccccc3N2)CC1	3.98µM*[single pt active]	-10.0%	>57	11.9%
CCCCNC(=O)c1cc2c(-c3ccc(Cl)cc3)nn(C)c2s1	25.6%	-5.3%	x	11.6%
COc1ccc(-c2nc(CS(=O)CC(=O)NCc3ccco3)c(C)o2)cc1 (configuration not stated)	3.98µM*[single pt active]	5.0%	>57	9.9%
Clc1ccc(C(c2ccc(Cl)cc2)C(Cl)(Cl)Cl)cc1	u	6.31µM*	x	14.2%
COC(=O)c1cc(NC2c3ccccc3C(=O)N2c2cccnc2)cc(C(=O)OC)c1 (configuration not stated)	3.98µM*[single pt active]	4.9%	>57	12.6%
COC(=O)c1ccc(-c2nn(C)c(=O)c3ccccc23)cc1	3.98µM*[single pt active]	-14.5%	>57	11.2%
O=C(NCCN1CCC(Cc2ccccc2)CC1)C1CCCN(S(=O)(=O)c2cnc[nH]2)C1 (configuration not stated)	3.98µM*[single pt active]	-3.3%	>57	11.5%
COc1ccc(S(=O)(=O)Cc2ccc(C(=O)N3CCCC3)o2)cc1	3.16µM*[single pt active]	0.3%	>57	8.6%
COc1ccc(C2=NOC(C(=O)Nc3cc(C)nn3-c3ccccc3)C2)cc1OC (configuration not stated)	3.98µM*[single pt active]	-2.1%	>57	15.0%
CCNC(=O)[C@@H]1O[C@@H](n2cnc3c(NCc4ccccc4)ncnc32)[C@@H](O)[C@H]1O	2.2%	u	>57	-3.2%
CCCCSc1c(C)c2cc3c(cc2[nH]c1=O)OCO3	15.8µM*[single pt active]	x	>57	-3.9%
CCOc1ccc(-c2nnc(SCC(=O)N3CCN(c4ccccc4)CC3)o2)cc1	-3.2%	0.5%	>57	6.4%
O=C(Cl)c1cccc([N+](=O)[O-])c1	0.2%	13.4%	x	14.2%
CN(C)C(=O)N1CCC(C(=O)NCc2ccccc2Cl)CC1	-14.0%	-7.3%	>57	-2.7%
NC(=O)c1cccc2c1C(=O)N(C1CCCCC1)C2	3.98µM*[single pt active]	-7.1%	>57	13.0%
C[C@@H]1C(=O)N(C)C(=O)c2nc[nH]c21	2.5%	-2.3%	>57	-1.3%
CC1=CC(=O)CC(C)(C)[C@@]1(O)/C=C\C(C)=C\C(=O)O	4.2%	u	>57	-0.8%
CCc1nccn1S(=O)(=O)c1ccc(OC)c(OC)c1	3.98µM*[single pt active]	-5.6%	>57	16.8%
COc1ccc(C(=O)[C@H](Br)[C@H](Br)C(=O)O)cc1	1.3%[5.75 µM]	6.8%[8 µM]	u	-2.7%[5.75 µM]
COCCNC(=O)c1cc2c(-c3ccc(Cl)cc3)nn(C)c2s1	127.6%	-21.6%	>57	11.1%
Cn1nc(-c2ccc(Cl)cc2)c2cc(C(=O)NCCCN3CCCC3)sc21	3.98µM*[single pt active]	2µM*	>57	13.3%
Nc1c2c(nc3ccccc13)CCC[C@H]2O	-8.3%	-3.8%	>57	-3.0%
CC1=C(C(=O)OC(C)C)C(c2ccncc2)n2ncnc2N1 (configuration not stated)	-0.9%	u	>57	-3.2%
COc1ccc(OCC(O)CN2CCCCC2)cc1 (configuration not stated)	3.98µM*[single pt active]	-8.7%	>57	10.9%
SMILES	AmpC nodet inh	LT uptake inh	Prx2 Sm inh	AmpC inh det
N#Cc1cn(-c2ccccc2)nc1-c1ccccc1	-13.1%	-6.3%	>57	2.2%
N[C@@H](CC1=CS(=O)(=O)c2ccc(Cl)cc21)C(=O)O	-11.2%[5.75 µM]	9.0%[8 µM]	>57	-2.4%[5.75 µM]
Cc1nc2ccccc2c2oc(C(=O)NCCN3CCCCC3C)cc12 (configuration not stated)	4.2%	7.94µM*	>57	1.3%
CCC(NC(=O)OC(C)(C)C)C(=O)Oc1ccc2c3c(c(=O)oc2c1)CCC3 (configuration not stated)	43.8%	x	55.4*	-1.8%
S=C=Nc1cccc(C2(N3CCCCC3)CCCCC2)c1	27.1%	12.6µM*	>57	1.3%
CCN(CC)CCCN(C(=O)c1cccs1)c1nc(-c2ccc(OC)cc2)cs1	103.1%	10µM*	>57	-6.6%
COc1cc(C(=O)O[C@@H]2CC(C)=CC[C@@]3(C)CC[C@](O)(C(C)C)[C@H]23)ccc1O	-15.0%	u	>57	-2.9%
CCS(=O)(=O)Nc1ccc2c(c1)N(C(C)=O)c1ccccc1CC2	21.4%	u	>57	-0.9%
Cc1c([C@@H](C)[C@H]2NC[C@H](C)C[C@@H]2O)ccc2c1C[C@@H]1[C@H]2CC=C2C[C@@H](O)CC[C@@]21C	-2.5%[5.75 µM]	7.8%[8 µM]	>57	-1.6%[5.75 µM]
Cc1ccccc1NC(=O)CN1C(=O)COc2ccc(Cl)cc21	1.7%	10µM*	>57	12.0%
Cc1cc(O)ccc1Nc1nc2ccccc2nc1Nc1ccc(O)cc1C	12.6µM*	15.6%	x	3.9%
C[C@H]1C[C@@H]2[C@H]3CCC4=CC(=O)C=C[C@@]4(C)[C@]3(Cl)[C@@H](Cl)C[C@]2(C)[C@]1(O)C(=O)COP(=O)(O)O	-15.4%[5.75 µM]	-8.7%[8 µM]	>57	-10.1%[5.75 µM]
c1ccc2c(-c3nnc4n3CCCCC4)c[nH]c2c1	-1.4%	u	>57	0.1%
CCOC(=O)CS(=O)(=O)c1nc(-c2ccccc2)cc(C(F)(F)F)n1	-3.0%	3.16µM*	>57	-8.1%
COc1ccc(CCNC(=O)C2(C)CCC(=O)N2Cc2ccc3c(c2)OCO3)cc1OC (configuration not stated)	3.98µM*[single pt active]	-0.9%	>57	11.5%
O=C(NCCN1C(=O)C2C3C=CC(C3)C2C1=O)N1CCOCC1 (configuration not stated)	3.98µM*[single pt active]	-6.8%	>57	11.9%
O=C(CCCCn1c(=O)[nH]c2ccccc2c1=O)N1CCN(c2cccc(C(F)(F)F)c2)CC1	92.7%	u	>57	-4.2%
N#Cc1c(-c2ccccc2)no[n+]1[O-]	3.3%	-5.2%	8.68*	0.1%
COc1cccc(-c2nn(C)c3sc(C(=O)NCc4ccco4)cc23)c1	49.0%	-11.6%	>57	-6.9%
CC(C)CCOC(=O)C1C2C=CC3(CN(Cc4cccs4)C(=O)C13)O2 (configuration not stated)	3.98µM*[single pt active]	-8.9%	>57	9.4%
COc1cccc2c1C(=O)c1c(O)c3c(c(O)c1C2=O)C[C@](O)(C(=O)CO)C[C@@H]3O[C@H]1C[C@H](N)[C@@H](O)[C@H](C)O1	1.6%[5.75 µM]	0.4%[8 µM]	>57	-1.8%[5.75 µM]
COc1ccc(N2CSC3=C(C#N)C(c4cccc(OC)c4OC)CC(=O)N3C2)cc1 (configuration not stated)	3.98µM*[single pt active]	-11.7%	>57	10.4%
C[C@@]12CC[C@H]3[C@@H](CCC4=C(O)C(=O)CC[C@]43C)[C@H]1CCC2=O	3.6%	-1.6%	>57	-2.7%
CC(C)NC(=O)c1cc2c(-c3ccc(Cl)cc3)nn(C)c2s1	0.794µM*[single pt active]	-4.1%	>57	10.6%

Source: PubChem
